Laboratory results reported in PubChem BioAssay (NCI).
This is part of a sample that, as a whole, favours compounds with a hit. Of some 83,000 tested, about 20% had one in any assay.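 The test compound was applied at a single concentration to cells in 96-well plates for 48 hours, and percent growth was recorded.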 Values without a mark were called inactive. The source made the active and inactive calls. Rule for the calls: active = growth percent below 10; inactive = the rest.

Key:
Experiment in all cases: NCI-60 one-dose screen, 48 h (100 = growth as untreated, 0 = no growth, -100 = all killed)
[1] = system: HOP-92 NSCLC; conditions: 10 µM unless noted
[2] = system: NCI-H522 lung; conditions: 10 µM unless noted
[3] = system: MALME-3M melanoma; conditions: 10 µM unless noted
[4] = system: SNB-19 CNS; conditions: 10 µM unless noted
[5] = system: U251 CNS; conditions: 10 µM unless noted
[6] = system: SK-MEL-5 melanoma; conditions: 10 µM unless noted
[7] = system: SK-MEL-2 melanoma; conditions: 10 µM unless noted
[8] = system: EKVX NSCLC; conditions: 10 µM unless noted
[9] = system: TK-10 renal; conditions: 10 µM unless noted
[10] = system: CCRF-CEM leukemia; conditions: 10 µM unless noted
[11] = system: RPMI-8226 leukemia; conditions: 10 µM unless noted
[12] = system: MDA-MB-435 melanoma; conditions: 10 µM unless noted
[13] = system: HCT-116 colon; conditions: 10 µM unless noted
[14] = system: ACHN renal; conditions: 10 µM unless noted
[15] = system: IGROV1 ovarian; conditions: 10 µM
[16] = system: T-47D breast; conditions: 10 µM unless noted
[17] = system: SR leukemia; conditions: 10 µM
[18] = system: SNB-75 CNS; conditions: 10 µM unless noted
[19] = system: COLO 205 colon; conditions: 10 µM

For COc1cccc2c1C(=O)c1c(O)c3c(c(O)c1C2=O)CC(O)(/C(C)=N/NC(=O)CCC(=O)N/N=C(\C)C1(O)Cc2c(O)c4c(c(O)c2C(OC2CC(N)C(O)C(C)O2)C1)C(=O)c1c(OC)cccc1C4=O)CC3OC1CC(N)C(O)C(C)O1 (stereo not given), the growth [1] was -40.3% [5 µM] (active), the growth [2] was -47% [5 µM] (active) and the growth [3] was -99.1% [5 µM] (active). The growth [4] was -20.9% [5 µM] (active), the growth [5] was -27% [5 µM] (active) and the growth [6] was -100% [5 µM] (active). For the same compound, the growth [7] was -54.3% [5 µM] (active), the growth [8] was -19.4% [5 µM] (active) and the growth [9] was -43.1% [5 µM] (active). The growth [10] was -25.2% [5 µM] (active), the growth [11] was -38% [5 µM] (active) and the growth [12] was -85.2% [5 µM] (active). The growth [13] was -31.5% [5 µM] (active).

For O1[As]2O[As]3O[As]1O[As](O2)O3, the growth [1] was -24.4% (active), the growth [2] was -63.4% (active) and the growth [3] was -15% (active). For the same compound, the growth [4] was -2.55% (active), the growth [6] was -91.5% (active) and the growth [7] was -34.8% (active). For the same compound, the growth [8] was 5.14% (active), the growth [9] was 3.92% (active) and the growth [14] was 28%. It also gave a growth [10] of 13.1%, a growth [11] of 15.1% and a growth [15] of 14.6%. For the same compound, the growth [16] was 22.9%, the growth [12] was 14.1% and the growth [13] was -10.3% (active).

COc1ccc(C(c2ccc(OC)cc2)C(Cl)(Cl)Cl)cc1 showed a growth [1] of 63.9%, a growth [2] of 60% and a growth [3] of 91.8%. For the same compound, the growth [4] was 84%, the growth [5] was 90.4% and the growth [7] was 77.4%. For the same compound, the growth [8] was 95.7%, the growth [9] was 90.3% and the growth [14] was 92.1%. For the same compound, the growth [17] was 71.8%, the growth [11] was 71.5% and the growth [15] was 76.4%. For the same compound, the growth [16] was 68.4% and the growth [12] was 72.4%.

C/C(=C\C(=O)O[C@H]1[C@@H]2[C@H](C)CC[C@H]2[C@]2(C)O[C@@]1(C1CCCCC1)C[C@H]2OC(=O)CO)c1ccccc1 showed a growth [1] of 18.3%, a growth [2] of 20.3% and a growth [3] of 64.4%. For the same compound, the growth [18] was 68.3%, the growth [4] was 64.4% and the growth [5] was 24.2%. The growth [6] was 71.7%, the growth [7] was 55.8% and the growth [8] was 48%. The growth [9] was 70.5%, the growth [10] was 7.86% (active) and the growth [11] was -28.7% (active). For the same compound, the growth [15] was 71.1%, the growth [12] was 61.7% and the growth [13] was 7.81% (active).

In the case of Cc1cccc(N(C)c2cccc3c2C(=O)[Se]C3)c1C, the growth [1] is reported as 81.4%, the growth [19] is reported as 27.1% and the growth [3] is reported as 63.7%. It also gave a growth [4] of 58.8%, a growth [5] of 47% and a growth [6] of 66%. For the same compound, the growth [7] was 62.8%, the growth [8] was 19.9% and the growth [9] was 62.8%. For the same compound, the growth [14] was 54%, the growth [10] was 56.1% and the growth [17] was 4.83% (active). For the same compound, the growth [11] was 81.9%, the growth [16] was 73.4% and the growth [12] was 78%. The growth [13] was 3.47% (active).

O=C(CCl)NCNC(=O)CCl gave a growth [1] of 99.5%, a growth [19] of 109% and a growth [3] of 114%. For the same compound, the growth [6] was 92.7%, the growth [9] was 105% and the growth [14] was 94.5%. It also gave a growth [17] of 80.2%, a growth [11] of 83% and a growth [15] of 74.4%. It also gave a growth [16] of 92.6% and a growth [12] of 93.9%.

Work on CCCCCCCCCCOc1ccc(C(=O)Oc2ccc(CSP3(=O)OCC4OC(n5ccc(=O)[nH]c5=O)C(F)C4OP(=O)(O)OCC4OC(n5cnc6c(N)ncnc65)C(F)C4O3)cc2)cc1 (stereo not given) yielded a growth [1] of 85.4%, a growth [2] of 71.1% and a growth [3] of 110%. The growth [18] was 102%, the growth [4] was 103% and the growth [5] was 104%. It also gave a growth [6] of 111%, a growth [7] of 76.3% and a growth [8] of 111%. It also gave a growth [9] of 92%, a growth [10] of 87.1% and a growth [17] of 25.4%. The growth [11] was 82.6%, the growth [15] was 95.3% and the growth [16] was 96.4%. It also gave a growth [12] of 105% and a growth [13] of 79.9%.

CCOC(=O)Nc1cc(Cl)c([N+](=O)[O-])c(NC(=O)OCC)n1 was tested, and the growth [1] was 78.2%, the growth [2] was 7.41% (active) and the growth [19] was 115%. It also gave a growth [3] of 99.3%, a growth [18] of 97.3% and a growth [4] of 98.1%. The growth [6] was 91.8%, the growth [7] was 74.6% and the growth [9] was 103%. The growth [14] was 53.6%, the growth [10] was 33.1% and the growth [17] was -22.8% (active). The growth [11] was 71.5%, the growth [15] was 55.6% and the growth [16] was 82.1%. It also gave a growth [12] of 65.4% and a growth [13] of 53.5%.

CC(=O)Nc1ccc(Cc2ccc(NC(C)=O)cc2)cc1 gave a growth [1] of 45.6%, a growth [2] of 104% and a growth [3] of 103%. The growth [18] was 93.4%, the growth [4] was 121% and the growth [5] was 101%. For the same compound, the growth [6] was 104%, the growth [8] was 103% and the growth [9] was 106%. The growth [14] was 101%, the growth [10] was 101% and the growth [17] was 125%. For the same compound, the growth [11] was 98.2%, the growth [15] was 116% and the growth [16] was 103%. For the same compound, the growth [12] was 106% and the growth [13] was 94.9%.
